# From PubChem BioAssay
# The source made the active and inactive calls.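 How the source made its calls: active means compounds whose cell count with miR-34 switched on is under 0.7 times the count with it off; inactive means the rest.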
# Assay: viability loss with induced miR-34 in A549 – imaging, A549 dox-inducible miR-34, nuclei and caspase counts, primary screen (AID 1347080); further: test concentration not given here
# Settings: A549 miR-34 inducible, Hoechst nuclei count, 48 h
# [1] = stronger effect = lower value, cell number ratio, induced over uninduced
# [2] = measured here: relative caspase fold change +Dox/-Dox
# [3] = measured here: total cells with miR-34 induction, stronger effect = lower value
# [4] = measured here: total cells without miR-34 induction
SMILES,fold change [1],fold change [2],cell count [3],cell count [4]
O=C1C[C@@H]2[C@@H](/C=C/[C@@H](O)COc3cccc(C(F)(F)F)c3)[C@H](O)C[C@@H]2O1,0.96 (inactive),1.35,5650,5880
CC(C)CCOc1ccc(NC(=S)Nc2ccc(OCCC(C)C)cc2)cc1,0.881 (inactive),0.401,4560,5170
CN,1.06 (inactive),0.984,4700,4430
CCCCCCCCCCCCCCCCCCCCCC(=O)NCCO,1.03 (inactive),0.641,6180,5980
C#CCOc1ccccc1CCCCCC(=O)O,1.11 (inactive),0.728,5930,5330
O=C(O)CCC/C=C\C[C@H]1C(=O)C[C@@H](O)[C@@H]1/C=C/[C@@H](O)Cc1ccccc1,0.985 (inactive),1.05,5810,5900
O=C(O)c1ccc2c(c1)CCCC2,0.93 (inactive),0.342,5260,5660
O=C(O)CCC/C=C\C[C@H]1[C@@H](/C=C/[C@@H](O)CCc2ccccc2)[C@H](O)C[C@H]1O,0.969 (inactive),0.334,5150,5310
CCCCC[C@](C)(O)/C=C/[C@H]1[C@H](O)CC(=O)[C@@H]1CCCCCCC(=O)O,1 (inactive),1.58,5750,5720
CCCCC[C@H]1/C=C/[C@@H]2[C@@H](C/C=C\CCCC(=O)O1)[C@@H](O)C[C@H]2O,0.933 (inactive),1,4270,4580
CCCC1([C@@H](O)C/C=C/[C@H]2C(O)CC(=O)[C@@H]2CCCCCCC(=O)OC)CCC1 (stereo not given in full),1.02 (inactive),1.54,6030,5910
C[C@H](CCCO)[C@H]1CC[C@H]2[C@@H]3[C@H](O)C[C@H]4CC(=O)CC[C@]4(C)[C@H]3C[C@H](O)[C@]12C,0.847 (inactive),0.203,4760,5610
CCCCC[C@H](O)/C=C/[C@H]1[C@H](O)CC(=O)[C@H]1C/C=C\CCCC(=O)OC(C)C,0.953 (inactive),1.45,5550,5820
CCCCC(C)(C)[C@H](O)/C=C/[C@@H]1[C@@H](C/C=C\CCCC(=O)O)[C@@H](O)C[C@H]1O,0.98 (inactive),1.24,5690,5800
O=C(OC[C@@H]1O[C@H]1c1ccccc1)Oc1ccc([N+](=O)[O-])cc1,0.896 (inactive),0.428,5550,6200
CCCCCC#CCC#CCC#CCCCCCCC(=O)O,0.97 (inactive),0.33,5730,5910
O=P(O)(O)OC1C(O)C(OP(=O)(O)O)C(O)C(OP(=O)(O)O)C1O (stereo not given),0.967 (inactive),0.962,5750,5950
O=C(CCC/C=C\C[C@H]1C(=O)C[C@@H](O)[C@@H]1/C=C/[C@@H](O)CCc1ccccc1)NC(CO)CO,0.931 (inactive),0.89,5500,5910
CCCCCCCC/C=C\CCCCCCCC(=O)N[C@H](CO)Cc1ccc(O)cc1,1.03 (inactive),1.33,6010,5860
CCCCCCCC/C=C\CCCCCCCC(=O)c1nc2ncccc2o1,0.938 (inactive),0.974,5390,5740

SMILES,fold change [1],fold change [2],cell count [3],cell count [4]
CCCCC[C@H](O)/C=C/[C@@H]1C(C/C=C\CCCCN(C)C)[C@@H](O)C[C@H]1O (stereo not given in full),0.95 (inactive),1.02,5640,5940
CCCCC[C@H](O)/C=C/[C@@H]1[C@@H](CCCCCCC(=O)O)[C@H](O)C[C@H]1O,0.962 (inactive),1.22,6020,6250
CCCCCCCCCCCCCCCCC/C=C\C(=O)O,0.872 (inactive),1,5170,5930
NC(=NCC[C@H](N)C(=O)O)NO,0.915 (inactive),0.994,4720,5160
COc1ccc(-c2nc3cc(F)ccc3s2)cc1OC,0.915 (inactive),0.244,4920,5370
CCCCC/C=C/C=C1/C=CC(=O)[C@@H]1C/C=C\CCCC(=O)O,0.952 (inactive),1.85,5680,5960
CCCCC[C@H](O)/C=C/[C@@H]1[C@H](CCCCCCC(=O)O)[C@@H](O)C[C@H]1O,0.957 (inactive),1.43,6250,6530
CCCCC[C@H](O)/C=C/[C@H]1C2CC(CO2)[C@@H]1C/C=C/CCCC(=O)O (stereo not given in full),1 (inactive),1.25,6110,6090
CCCCC[C@H](O)/C=C/[C@H]1C(=O)C[C@H](O)[C@@H]1C/C=C\CCCC(=O)OCC(O)CO (stereo not given in full),1.06 (inactive),1.71,6090,5740
CCCCCCCC/C=C\CCCCCCCCOCCOP(=O)([O-])OCC[N+](C)(C)C,0.927 (inactive),0.887,5510,5950
CCCCC[C@H](O)/C=C/[C@@H]1[C@H](CCCCCCC(=O)O)[C@H](O)C[C@H]1O,0.963 (inactive),1.17,6030,6260
CCCCC(C)(O)C/C=C/[C@H]1[C@H](O)CC(=O)[C@H]1CCCCCCC(=O)OC (stereo not given in full),1.02 (inactive),1.88,5420,5290
CC(C)(C)C(=O)Nc1ccccc1,0.896 (inactive),1.18,5080,5670
O=C(NCc1ccc(Cl)c(Cl)c1)O[C@H]1CCc2ccccc21,1.02 (inactive),1.19,5770,5680
CCCCC(C)(C)[C@H](O)/C=C/[C@H]1CCC(=O)[C@@H]1C/C=C\CCCC(=O)O,0.973 (inactive),1.01,6270,6450
COc1cc([C@@H]2OC[C@@H](c3cc(OC)c(OC)c(OC)c3)O2)cc(OC)c1OC,0.96 (inactive),0.869,5040,5250
COC(=O)C1=CC[C@@]23CC[C@@H]([C@@](C)(/C=C/C=C(\C)C(=O)O)OC2=O)[C@@]3(OC(C)=O)CC1,1.15 (inactive),0.682,2140,1860
CCCCC/C=C/C=C1/C=CC(=O)[C@@H]1CCCCCCC(=O)O,1.71 (inactive),0.938,5570,3250
C=C(C)[C@@H]1CCC(C)=C[C@H]1c1c(O)cc(C)cc1O,0.94 (inactive),1.01,5290,5630
CCCCCCCCCCCCCCCCOC[C@H](COP(=O)([O-])OCC[N+](C)(C)C)OCC,0.91 (inactive),1.05,5080,5580

SMILES,fold change [1],fold change [2],cell count [3],cell count [4]
CCCCC(C)(C)[C@H](O)/C=C/[C@H]1C=CC(=O)[C@@H]1CCCCCCC(=O)O,1 (inactive),1.69,5490,5490
COc1ccc2cc(C(C#N)OC(=O)CC3OC3c3ccccc3)ccc2c1 (stereo not given),0.909 (inactive),0.7,5490,6040
CCCCCCCC/C=C\CCCCCCCC(=O)OCC,1 (inactive),0.399,5610,5590
CC/C=C\C/C=C\C/C=C\CCCCCCCC(=O)NCCO,1.05 (inactive),0.865,5950,5670
CCCCC[C@@](C)(O)/C=C/[C@H]1C(=O)C[C@H](O)[C@@H]1C/C=C\CCCC(=O)O,0.936 (inactive),1.24,5370,5740
CCCCCCCCCCCC(=O)NC[C@]1(C)CCC[C@]2(C)c3ccc(C(C)C)cc3CC[C@@H]12,0.97 (inactive),1.59,6180,6370
O=P(O)(O)OC1[C@@H](O)[C@H](O)C(O)[C@H](O)[C@@H]1O (stereo not given in full),0.924 (inactive),0.602,5550,6010
CCCCC[C@H](O)/C=C/[C@@H]1[C@@H](C/C=C\CCCC(=O)N(CC)CC)[C@@H](O)C[C@H]1O,0.98 (inactive),0.858,5500,5610
CCCCC[C@H](O)/C=C/[C@H]1C(=O)C[C@H](O)[C@@H]1C/C=C\CCCC(=O)NC(CO)CO,0.913 (inactive),1.9,5680,6220
CCCCCCCCCCCCCCCC(=O)NC(C)C,1.13 (inactive),0.996,6190,5500
CCCCCCCCCCCCCCCCCC(=O)NCCO,0.986 (inactive),1.01,6030,6120
CCOc1c2c(c(OCC)c3ccccc13)C(=O)N(c1ccc(CC(=O)NS(=O)(=O)c3ccccc3)cc1)C2,0.911 (inactive),1.11,5560,6100
CC[C@@H]1/C=C(\C)C[C@H](C)C[C@H](OC)[C@H]2O[C@@](O)(C(=O)C(=O)N3CCCC[C@H]3C(=O)O[C@H](/C(C)=C/[C@@H]3CC[C@@H](O)[C@H](OC)C3)[C@H](C)[C@@H](O)CC1=O)[C@H](C)C[C@@H]2OC,0.914 (inactive),1.28,3590,3930
COC(=O)[C@H](Cc1ccccc1)NC(=O)/C=C/c1ccc(O)cc1,1 (inactive),0.674,6500,6490
CCCCC/C=C\C/C=C\C/C=C\C/C=C\CCCC(=O)NC[C@]1(C)CCC[C@]2(C)c3ccc(C(C)C)cc3CC[C@@H]12,0.99 (inactive),1.27,5530,5580
CCCOCCCCCCCCCC(=O)O,1.02 (inactive),1.03,6150,6040
CCCCCCCCCCCCCCCCCCCCCCC(=O)OCC,0.908 (inactive),0.513,4740,5220
CC(C(=O)Nc1cccc(N=Cc2c(O)ccc3ccccc23)c1)c1ccccc1 (stereo not given),0.971 (inactive),1.6,5970,6150
CC/C=C\C/C=C\C/C=C\C/C=C\CCCCC(=O)OC,0.976 (inactive),1.08,5040,5160
CCCCCCCC(=O)CC[C@@H]1[C@@H](C/C=C\CCCC(=O)OC(C)C)[C@@H](O)C[C@H]1O,0.954 (inactive),1.15,5890,6180
